Test results published in the supplement of paper PMC11732987, “Enantioselective OTUD7B fragment discovery through chemoproteomics screening and high-throughput optimisation” (Communications Chemistry, 2025).

Experiments:
Assay in all cases: log2 ratio of Biotin-Ahx-Ub-VS probe labelling (fragment/DMSO); higher = less target engagement (more negative = stronger competition), active = hit call of the paper (q ≤ 0.05, log2 ratio ≤ -1)
Conditions in all cases: compound concentration: 200 uM; treatment time: 3 h
[1] = target: USP34 (UniProt Q70CQ2)
In short: (§1)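 The table lists average log2 ratios of fragment over vehicle, from an unpaired t-test on global-median-normalised Spectronaut label-free quantities. Proteins with ≥2 unique peptides were used. Samples were HEK293T lysate (495 µg) treated in triplicate with fragment at 200 µM or vehicle for 3 h, then with Biotin-Ahx-Ub-VS (0.5 µM final) for 1 h, with labelled DUBs NeutrAvidin-enriched and run by diaPASEF LC-MS/MS.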

[2] = target: T1, USP36 (UniProt Q9P275)
T1 sequence (whole entry): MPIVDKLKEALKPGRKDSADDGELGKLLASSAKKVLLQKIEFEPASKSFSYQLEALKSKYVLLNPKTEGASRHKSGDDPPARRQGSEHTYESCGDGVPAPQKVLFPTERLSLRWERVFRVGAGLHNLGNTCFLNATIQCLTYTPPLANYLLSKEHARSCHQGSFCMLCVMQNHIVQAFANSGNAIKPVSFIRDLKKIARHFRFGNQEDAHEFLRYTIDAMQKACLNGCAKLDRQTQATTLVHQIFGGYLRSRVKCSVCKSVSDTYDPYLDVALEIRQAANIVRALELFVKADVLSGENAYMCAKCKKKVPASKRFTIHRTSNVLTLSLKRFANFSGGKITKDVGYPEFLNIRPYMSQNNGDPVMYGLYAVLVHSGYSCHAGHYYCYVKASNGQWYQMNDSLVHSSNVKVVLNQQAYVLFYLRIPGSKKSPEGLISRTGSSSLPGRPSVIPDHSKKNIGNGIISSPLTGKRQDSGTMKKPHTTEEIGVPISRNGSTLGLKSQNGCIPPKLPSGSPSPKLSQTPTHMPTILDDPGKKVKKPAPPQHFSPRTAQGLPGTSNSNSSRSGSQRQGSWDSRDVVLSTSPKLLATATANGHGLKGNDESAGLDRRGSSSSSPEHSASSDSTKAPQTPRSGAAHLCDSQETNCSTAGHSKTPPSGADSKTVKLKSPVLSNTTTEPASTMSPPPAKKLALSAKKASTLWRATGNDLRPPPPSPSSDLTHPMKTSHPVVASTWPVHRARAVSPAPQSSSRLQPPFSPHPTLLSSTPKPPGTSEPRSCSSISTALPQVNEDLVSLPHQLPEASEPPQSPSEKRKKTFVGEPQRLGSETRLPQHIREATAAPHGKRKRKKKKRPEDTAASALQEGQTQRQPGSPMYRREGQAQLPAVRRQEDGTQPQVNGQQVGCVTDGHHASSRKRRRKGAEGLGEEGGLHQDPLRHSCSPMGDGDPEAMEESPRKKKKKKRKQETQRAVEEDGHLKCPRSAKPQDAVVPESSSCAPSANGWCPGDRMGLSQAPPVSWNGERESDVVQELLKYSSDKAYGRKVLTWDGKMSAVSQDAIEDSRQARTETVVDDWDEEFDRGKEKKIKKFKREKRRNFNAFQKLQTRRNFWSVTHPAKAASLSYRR
In short: as §1

[3] = target: T2, USP38 (UniProt Q8NB14)
T2 sequence (whole entry): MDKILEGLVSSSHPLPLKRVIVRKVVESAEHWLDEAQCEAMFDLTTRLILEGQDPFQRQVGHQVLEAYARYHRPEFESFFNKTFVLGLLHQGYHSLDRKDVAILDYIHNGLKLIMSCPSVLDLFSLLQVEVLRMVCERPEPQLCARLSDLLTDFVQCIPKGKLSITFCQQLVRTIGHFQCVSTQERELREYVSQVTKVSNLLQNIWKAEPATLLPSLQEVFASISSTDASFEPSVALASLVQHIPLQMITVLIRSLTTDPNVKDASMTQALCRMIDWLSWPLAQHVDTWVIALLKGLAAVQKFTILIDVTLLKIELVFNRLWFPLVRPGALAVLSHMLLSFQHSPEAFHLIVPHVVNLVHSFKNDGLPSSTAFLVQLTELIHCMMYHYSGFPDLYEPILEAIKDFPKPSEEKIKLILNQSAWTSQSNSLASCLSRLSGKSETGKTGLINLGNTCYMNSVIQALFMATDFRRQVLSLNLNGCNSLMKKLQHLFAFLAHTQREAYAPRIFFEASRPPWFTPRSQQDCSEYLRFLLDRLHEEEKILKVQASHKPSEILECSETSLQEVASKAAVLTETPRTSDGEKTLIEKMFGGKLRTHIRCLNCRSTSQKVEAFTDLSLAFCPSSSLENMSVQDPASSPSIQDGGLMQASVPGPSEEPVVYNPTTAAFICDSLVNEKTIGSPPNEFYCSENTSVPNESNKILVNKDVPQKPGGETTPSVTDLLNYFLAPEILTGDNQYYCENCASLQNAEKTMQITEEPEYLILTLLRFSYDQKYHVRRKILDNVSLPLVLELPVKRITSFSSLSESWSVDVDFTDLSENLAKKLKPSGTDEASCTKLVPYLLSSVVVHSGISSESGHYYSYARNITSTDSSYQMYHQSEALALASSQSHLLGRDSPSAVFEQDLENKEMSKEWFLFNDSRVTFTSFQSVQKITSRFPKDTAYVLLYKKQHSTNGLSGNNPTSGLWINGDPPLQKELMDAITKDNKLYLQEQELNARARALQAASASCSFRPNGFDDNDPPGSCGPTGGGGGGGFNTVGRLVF
In short: as §1

[4] = target: T3, USP39 (UniProt Q53GS9)
T3 sequence (whole entry): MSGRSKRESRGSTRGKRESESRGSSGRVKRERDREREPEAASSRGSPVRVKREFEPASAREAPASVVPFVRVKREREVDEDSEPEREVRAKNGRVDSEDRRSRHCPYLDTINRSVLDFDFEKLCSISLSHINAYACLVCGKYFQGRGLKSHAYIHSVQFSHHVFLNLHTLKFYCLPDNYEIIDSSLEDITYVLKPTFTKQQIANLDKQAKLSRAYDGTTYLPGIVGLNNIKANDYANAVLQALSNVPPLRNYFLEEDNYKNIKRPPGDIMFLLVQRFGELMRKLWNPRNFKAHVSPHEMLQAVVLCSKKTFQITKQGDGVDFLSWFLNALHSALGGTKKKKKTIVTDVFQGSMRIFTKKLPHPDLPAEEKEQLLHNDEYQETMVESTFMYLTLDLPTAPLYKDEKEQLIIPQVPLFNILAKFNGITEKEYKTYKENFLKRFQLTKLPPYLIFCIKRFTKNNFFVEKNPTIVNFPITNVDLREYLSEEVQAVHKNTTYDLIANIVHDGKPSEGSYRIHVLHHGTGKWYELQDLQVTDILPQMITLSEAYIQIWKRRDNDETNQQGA
In short: as §1

[5] = target: T4, USP4 (UniProt Q13107)
T4 sequence (whole entry): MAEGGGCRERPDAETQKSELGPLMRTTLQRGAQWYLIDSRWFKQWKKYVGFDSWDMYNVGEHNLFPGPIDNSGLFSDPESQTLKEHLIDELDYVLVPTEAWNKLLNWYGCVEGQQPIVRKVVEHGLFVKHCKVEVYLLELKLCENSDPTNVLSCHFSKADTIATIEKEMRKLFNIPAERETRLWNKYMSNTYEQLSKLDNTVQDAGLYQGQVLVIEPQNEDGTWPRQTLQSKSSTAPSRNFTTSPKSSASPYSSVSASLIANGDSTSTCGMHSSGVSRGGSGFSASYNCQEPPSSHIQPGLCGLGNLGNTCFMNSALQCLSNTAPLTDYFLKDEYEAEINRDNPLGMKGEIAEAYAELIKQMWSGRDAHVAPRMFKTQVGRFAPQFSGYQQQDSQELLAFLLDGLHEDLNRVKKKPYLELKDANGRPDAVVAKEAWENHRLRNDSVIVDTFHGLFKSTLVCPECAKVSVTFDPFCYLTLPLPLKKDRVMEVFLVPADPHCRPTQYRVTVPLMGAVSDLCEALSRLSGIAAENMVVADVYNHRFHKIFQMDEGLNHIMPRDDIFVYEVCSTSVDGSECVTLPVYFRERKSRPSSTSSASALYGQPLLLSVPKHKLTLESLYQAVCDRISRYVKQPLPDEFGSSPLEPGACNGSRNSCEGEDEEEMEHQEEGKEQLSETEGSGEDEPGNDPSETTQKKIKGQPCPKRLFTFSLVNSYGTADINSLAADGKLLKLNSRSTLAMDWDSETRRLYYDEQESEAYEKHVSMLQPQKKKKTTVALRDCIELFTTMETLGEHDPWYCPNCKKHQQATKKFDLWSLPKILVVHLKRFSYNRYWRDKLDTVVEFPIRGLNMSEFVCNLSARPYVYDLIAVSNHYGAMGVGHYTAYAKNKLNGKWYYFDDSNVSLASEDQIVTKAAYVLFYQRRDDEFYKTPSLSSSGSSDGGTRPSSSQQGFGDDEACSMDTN
In short: as §1

Measured: log2 ratio of Biotin-Ahx-Ub-VS probe labelling

Sequence of USP34 (Q70CQ2 whole entry, the tested form may be a part): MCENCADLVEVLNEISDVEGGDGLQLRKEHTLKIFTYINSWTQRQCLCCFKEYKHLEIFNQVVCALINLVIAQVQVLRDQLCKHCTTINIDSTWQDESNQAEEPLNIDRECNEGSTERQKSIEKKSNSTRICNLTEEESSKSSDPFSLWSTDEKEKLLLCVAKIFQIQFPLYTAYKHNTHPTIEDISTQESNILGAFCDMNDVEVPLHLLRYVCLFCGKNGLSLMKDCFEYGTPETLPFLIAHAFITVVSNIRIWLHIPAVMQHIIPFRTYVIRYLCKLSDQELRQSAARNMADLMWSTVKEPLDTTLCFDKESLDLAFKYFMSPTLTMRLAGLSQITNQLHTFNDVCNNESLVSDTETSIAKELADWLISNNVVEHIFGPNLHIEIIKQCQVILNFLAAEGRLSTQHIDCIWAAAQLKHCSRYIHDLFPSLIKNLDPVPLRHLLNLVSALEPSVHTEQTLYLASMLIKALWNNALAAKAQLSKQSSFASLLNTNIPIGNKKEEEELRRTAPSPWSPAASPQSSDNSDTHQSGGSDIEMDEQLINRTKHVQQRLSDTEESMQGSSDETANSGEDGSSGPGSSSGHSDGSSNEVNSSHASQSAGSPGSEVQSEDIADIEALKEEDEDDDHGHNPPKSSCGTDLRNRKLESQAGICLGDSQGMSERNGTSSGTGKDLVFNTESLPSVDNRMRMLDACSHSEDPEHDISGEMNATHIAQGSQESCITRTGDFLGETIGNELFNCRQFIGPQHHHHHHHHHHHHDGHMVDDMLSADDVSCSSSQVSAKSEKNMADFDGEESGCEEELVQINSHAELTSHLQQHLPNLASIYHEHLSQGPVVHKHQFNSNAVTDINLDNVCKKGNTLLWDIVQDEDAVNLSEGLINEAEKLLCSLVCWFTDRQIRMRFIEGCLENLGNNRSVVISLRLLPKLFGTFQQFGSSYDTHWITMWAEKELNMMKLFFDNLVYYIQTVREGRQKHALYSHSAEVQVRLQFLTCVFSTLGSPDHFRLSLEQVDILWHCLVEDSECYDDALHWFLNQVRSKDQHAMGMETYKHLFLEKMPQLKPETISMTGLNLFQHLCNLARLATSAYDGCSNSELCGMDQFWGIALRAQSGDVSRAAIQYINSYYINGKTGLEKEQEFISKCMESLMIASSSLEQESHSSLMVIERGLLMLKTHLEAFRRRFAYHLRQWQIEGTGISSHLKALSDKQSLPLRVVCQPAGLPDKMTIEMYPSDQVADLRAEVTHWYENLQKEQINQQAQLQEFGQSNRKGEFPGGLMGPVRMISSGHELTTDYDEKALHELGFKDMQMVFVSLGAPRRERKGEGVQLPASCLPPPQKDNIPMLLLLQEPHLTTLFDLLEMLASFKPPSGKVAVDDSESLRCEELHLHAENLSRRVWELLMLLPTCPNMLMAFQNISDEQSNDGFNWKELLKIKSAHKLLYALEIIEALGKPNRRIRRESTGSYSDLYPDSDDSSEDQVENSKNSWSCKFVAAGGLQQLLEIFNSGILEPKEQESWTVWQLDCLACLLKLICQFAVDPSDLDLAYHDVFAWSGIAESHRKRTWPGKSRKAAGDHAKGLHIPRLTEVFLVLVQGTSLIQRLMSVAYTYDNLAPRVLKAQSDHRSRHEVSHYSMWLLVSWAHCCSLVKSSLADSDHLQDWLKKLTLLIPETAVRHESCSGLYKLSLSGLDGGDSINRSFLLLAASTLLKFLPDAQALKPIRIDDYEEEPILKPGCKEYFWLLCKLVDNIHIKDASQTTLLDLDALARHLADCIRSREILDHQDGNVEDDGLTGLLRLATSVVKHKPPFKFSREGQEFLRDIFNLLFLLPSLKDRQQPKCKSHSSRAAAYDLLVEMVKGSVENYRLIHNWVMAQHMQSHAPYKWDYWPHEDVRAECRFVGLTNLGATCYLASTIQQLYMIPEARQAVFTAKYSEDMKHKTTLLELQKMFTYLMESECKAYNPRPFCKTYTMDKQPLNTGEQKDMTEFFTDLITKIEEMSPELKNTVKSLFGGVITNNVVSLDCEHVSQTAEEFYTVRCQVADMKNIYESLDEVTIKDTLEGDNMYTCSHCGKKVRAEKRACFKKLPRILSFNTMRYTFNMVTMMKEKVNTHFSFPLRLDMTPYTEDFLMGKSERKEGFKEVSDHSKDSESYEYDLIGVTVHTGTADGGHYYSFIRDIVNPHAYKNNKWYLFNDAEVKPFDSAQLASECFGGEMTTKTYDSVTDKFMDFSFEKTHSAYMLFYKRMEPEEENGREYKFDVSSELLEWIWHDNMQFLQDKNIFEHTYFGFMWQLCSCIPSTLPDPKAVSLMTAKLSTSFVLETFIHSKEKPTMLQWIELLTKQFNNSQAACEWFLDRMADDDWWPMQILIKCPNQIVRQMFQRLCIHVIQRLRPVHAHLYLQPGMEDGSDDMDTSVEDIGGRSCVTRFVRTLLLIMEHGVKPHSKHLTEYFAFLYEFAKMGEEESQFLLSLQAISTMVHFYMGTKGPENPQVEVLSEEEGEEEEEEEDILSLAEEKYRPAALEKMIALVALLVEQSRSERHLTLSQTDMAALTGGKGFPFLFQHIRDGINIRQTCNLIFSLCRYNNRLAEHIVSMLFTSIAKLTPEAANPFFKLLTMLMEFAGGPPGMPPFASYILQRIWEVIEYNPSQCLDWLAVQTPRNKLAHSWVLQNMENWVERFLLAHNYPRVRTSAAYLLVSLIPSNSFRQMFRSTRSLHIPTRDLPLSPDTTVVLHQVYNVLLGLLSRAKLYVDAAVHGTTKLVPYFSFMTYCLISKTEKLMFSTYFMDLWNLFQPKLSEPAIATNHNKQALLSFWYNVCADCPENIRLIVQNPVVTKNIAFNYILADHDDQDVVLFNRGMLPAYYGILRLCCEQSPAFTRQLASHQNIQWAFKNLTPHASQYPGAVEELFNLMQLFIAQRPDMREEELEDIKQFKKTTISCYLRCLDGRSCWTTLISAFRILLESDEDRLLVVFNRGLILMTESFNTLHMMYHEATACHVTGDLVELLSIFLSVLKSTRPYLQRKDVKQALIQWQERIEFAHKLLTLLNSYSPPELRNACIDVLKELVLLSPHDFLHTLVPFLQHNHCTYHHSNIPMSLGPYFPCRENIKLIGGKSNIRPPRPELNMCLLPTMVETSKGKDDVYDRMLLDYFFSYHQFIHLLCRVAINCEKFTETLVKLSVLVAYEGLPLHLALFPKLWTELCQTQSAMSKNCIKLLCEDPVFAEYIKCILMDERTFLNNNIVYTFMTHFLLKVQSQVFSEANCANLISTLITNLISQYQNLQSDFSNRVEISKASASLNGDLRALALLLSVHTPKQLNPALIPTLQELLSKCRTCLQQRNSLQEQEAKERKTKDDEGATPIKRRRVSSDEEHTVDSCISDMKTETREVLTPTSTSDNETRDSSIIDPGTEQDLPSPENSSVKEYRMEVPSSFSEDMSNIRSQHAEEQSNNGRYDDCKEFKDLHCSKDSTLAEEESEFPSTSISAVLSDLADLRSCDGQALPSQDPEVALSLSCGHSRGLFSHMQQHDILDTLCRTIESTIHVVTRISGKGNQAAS

O=C(CCl)NCc1ccc(Cl)cc1
inactive: [1] -0.211 | [2] 0.0776 | [3] -0.0243 | [4] -0.155 | [5] 0.0847
